As usually defined, the inhibition is the drop in the measured response relative to a control, in per cent.

What all share (format): functional
For experiment [1], the target named is Solute carrier family 2, facilitated glucose transporter member 1 (Homo sapiens) (UniProt P11166). In words: ST_JUDE_LEISH: Cytotoxicity at 2uM final concentration against transgenic Leishmania Mexicana promastigotes LmGLUT1 that are glucose transport deficient and complemented with the human glucose transporter GLUT1. Activity is measured by DNA content using SYBR green in vitro.
Sequence of Solute carrier family 2, facilitated glucose transporter member 1 (Homo sapiens) (P11166 whole entry): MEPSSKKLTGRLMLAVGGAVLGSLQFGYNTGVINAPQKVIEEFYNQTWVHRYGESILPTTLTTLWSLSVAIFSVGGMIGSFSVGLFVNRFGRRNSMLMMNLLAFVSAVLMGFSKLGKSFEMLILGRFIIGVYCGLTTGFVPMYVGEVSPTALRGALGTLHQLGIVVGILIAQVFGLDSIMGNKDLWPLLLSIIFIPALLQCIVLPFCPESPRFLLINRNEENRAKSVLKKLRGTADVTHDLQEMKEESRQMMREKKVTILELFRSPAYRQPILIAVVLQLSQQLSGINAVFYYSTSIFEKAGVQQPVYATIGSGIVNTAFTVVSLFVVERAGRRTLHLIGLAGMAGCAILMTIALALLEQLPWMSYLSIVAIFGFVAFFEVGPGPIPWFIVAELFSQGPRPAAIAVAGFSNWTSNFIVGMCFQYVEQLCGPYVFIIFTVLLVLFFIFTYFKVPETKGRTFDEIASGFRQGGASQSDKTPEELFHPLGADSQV

The target in experiment [2] is Hexose transporter 1 (Plasmodium falciparum) (UniProt O97467). The experiment is described as follows: ST_JUDE_LEISH: Cytotoxicity at 2uM final concentration against transgenic Leishmania Mexicana promastigotes LmPfHT that are glucose transport deficient and complemented with the Plasmodium falciparum hexose transporter. Activity is measured by DNA content using SYBR green in vitro.

Experiment [3] addresses Glucose transporter (Leishmania mexicana) (UniProt O61059). The experiment is described as follows: ST_JUDE_LEISH: Cytotoxicity at 2uM final concentration against transgenic Leishmania Mexicana promastigotes LmGT2 that are glucose transport deficient and complemented with the L. Mexicana glucose transporter 2. Activity is measured by DNA content using SYBR green in vitro.

With `CCN(CC)c1ccc(C(=O)Cn2ccc(=N)cc2)cc1`, the inhibition in experiment [1] is 1.35%; in experiment [2], -0.06%; in experiment [3], 0.82%.

As for `CCCC(C)NC[C@@H](O)[C@H](Cc1ccccc1)NC(=O)c1cc(C2CCCC2)cc(N2CCCCS2(=O)=O)c1` (stereo partly drawn), the inhibition in experiment [1] came out at 3.4%; in experiment [2] it was 3.66%; in experiment [3], 2.98%.

On to `CCNc1cc(C(=O)N[C@@H](Cc2ccccc2)[C@H](O)CNC(C)Cc2cccc(Cl)c2)cc(N2CCCCS2(=O)=O)c1` (stereo partly drawn), for which the inhibition in experiment [1] was 0.81%; in experiment [2] it was 2.5%; in experiment [3], -1.63%.

For the compound `COc1ccccc1/C=C/C(=O)N(C)C1CCN(CCCCCNC(=O)/C=C/c2ccc(Cl)c(Cl)c2)C1` (stereo not drawn), the inhibition stood at 1.67% in experiment [1], 1.04% in experiment [2] and 0.34% in experiment [3].

For `COc1ccc2nccc([C@@H](O)CN3CCC(NCc4ccc5c(c4)NC(=O)C(C)(C)O5)CC3)c2c1`, the inhibition in experiment [1] came to 7.93%; in experiment [2] it was 8.24%; in experiment [3], 3.18%.

Regarding `CCn1c(-c2nonc2N)nc2c(-c3ccccc3)ncc(OCCCNCCCN3CCOCC3)c21`, the inhibition is 2.58% in experiment [1], 1.32% in experiment [2] and 0.55% in experiment [3].

With `COc1ccccc1-c1ccc2nnc(SCC(=O)Nc3ccc4c(c3)OCCO4)n2n1`, the inhibition in experiment [1] was 4.56%; in experiment [2], 4.26%; in experiment [3], 3.67%.

As to `CCc1ccc(CN(Cc2ccc(C)cc2)Cc2ccc(NC(C)=O)cc2)cc1`, the figures for the inhibition in experiment [1], in experiment [2] and in experiment [3] were 2.72%, 3.95% and 2.91%, respectively.

For the compound `Cc1cc(Cl)ccc1NC(=O)Nc1ccc2nccc(N3CCN(C)CC3)c2c1`, the inhibition in experiment [1] was 3.07%; in experiment [2], 6.28%; in experiment [3] it was 5.6%.

For the compound `COc1ccc(CCN(C)CCCCc2ccc(NC(=O)c3cccc4c(=O)c5cc(F)ccc5sc34)cc2)cc1OC`, the values for the inhibition in experiment [1], in experiment [2] and in experiment [3] were 9.78%, 4.42% and 2.03%, respectively.

Consider `N#CCCN1CCN(Cc2cccc(-c3ccc(-c4nc5ccccc5[nH]4)s3)c2)CC1`, for which the inhibition in experiment [1] was -1.29%; in experiment [2], -2.37%; in experiment [3], -0.4%.

For the origin of these results see ChEMBL document CHEMBL3433997, “St. Jude Leishmania screening dataset” (2016).
